HP1b chromo inh – HTS for Inhibitors of HP1-beta Chromodomain Interactions with Methylated Histone Tails; Chromobox protein homolog 1 (Homo sapiens), P83916; AlphaScreen HP1-beta / biotin-H3K9me3 peptide binding; Potency, µM (highest dose often 114 µM), most hits filed as inhibitors; 390,000 tested, 0.56% active; AID 540317, 2011; further: nearly all actives have a fitted effect of over 70% in size
Target sequence (P83916 whole entry, looked up): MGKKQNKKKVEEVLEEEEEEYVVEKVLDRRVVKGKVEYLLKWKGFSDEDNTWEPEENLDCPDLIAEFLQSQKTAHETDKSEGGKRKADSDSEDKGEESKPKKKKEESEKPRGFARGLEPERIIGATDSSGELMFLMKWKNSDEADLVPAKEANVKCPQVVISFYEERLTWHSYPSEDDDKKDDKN
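AlphaScreen: HP1-beta (50 nM) preformed 30 min with biotin-H3(1-18)K9me3 peptide (50 nM) in PBS pH 7.4, 0.01% Tween-20. Compound added for 30 min at RT, then streptavidin donor/nickel chelate acceptor beads (10 ug/mL) for 30 min.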
G9a inh – qHTS Assay for Inhibitors of Histone Lysine Methyltransferase G9a; G9a H3K9 monomethylation, AlphaScreen, 2 h; Potency, µM (series often up to 102 µM), hits mostly inhibitors; Histone-lysine N-methyltransferase EHMT2 (Homo sapiens), Q96KQ7; 350,000 tested, 8.8% active; further: nearly all actives have a fitted effect of over 75% in size
Target sequence (Q96KQ7 913-1193 limits assumed): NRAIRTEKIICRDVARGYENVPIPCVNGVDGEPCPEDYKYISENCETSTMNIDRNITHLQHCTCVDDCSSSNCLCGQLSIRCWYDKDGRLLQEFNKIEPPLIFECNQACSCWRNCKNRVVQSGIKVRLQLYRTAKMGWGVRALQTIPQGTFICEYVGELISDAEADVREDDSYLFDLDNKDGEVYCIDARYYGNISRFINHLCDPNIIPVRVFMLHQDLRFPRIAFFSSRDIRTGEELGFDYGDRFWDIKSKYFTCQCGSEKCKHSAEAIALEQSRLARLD
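AlphaScreen detection with an anti-monomethyl H3K9 antibody quantified product after a 2 h room-temperature reaction containing 500 nM biotinylated H3K9 peptide, 20 µM SAM and 20 nM enzyme, which had been preincubated 15 min with compound.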
BAZ2B inh – qHTS Assay for Inhibitors of BAZ2B; Bromodomain adjacent to zinc finger domain protein 2B (Homo sapiens), Q9UIF8; AlphaScreen BAZ2B-H3K14Ac peptide displacement; Potency, µM (doses to about 114 µM), most hits filed as inhibitors; 360,000 tested, 4.4% active; AID 504333, 2011; further: nearly all actives have a fitted effect of over 60% in size
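Compounds, titrated to a top concentration of 110 uM, were incubated 30 min at room temperature with preformed BAZ2B/acetyl-K14 H3 peptide complex (50 nM each). Proximity signal was measured by AlphaScreen after 20 min with beads.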
Six1-Eya2 inh – qHTS Assay for Inhibitors of the Six1/Eya2 Interaction; Homeobox protein SIX1 (Homo sapiens) + Protein phosphatase EYA2 (Homo sapiens), …; AlphaScreen GST-Six1/His-Eya2 binding, biochemical; stronger effect = lower value; activity change, % (no concentration beside the values); 360,000 tested, 0.56% active; in the data active means activity change below about -65%; inconclusive means mostly about -30% to -63%
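GST-Six1 + His-Eya2 (5X stock: 250/500 nM); Tris pH 8.0, 300 mM NaCl, 0.05% BSA, 0.02% Tween 20; GSH donor/Ni acceptor beads; 1 h 37 °C dark; AlphaScreen readout.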
CtBP-E1A blk – qHTS Assay for Inhibitors of the CtBP/E1A Interaction; CtBP / adenovirus E1A interaction (AlphaScreen); AlphaScreen GST-E1A/His-CtBP binding, 1536-well; stronger effect = lower value; 340,000 tested, 0.49% active; AID 651724, 2012; activity change, % (no concentration beside the values); in the data active means activity change below about -65%; inconclusive means mostly about -30% to -63%
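GST-E1A and His-tagged CtBP (125 nM each as 5X stock) were preincubated with pin-transferred compound for 2 h at 37 °C in the dark, then glutathione donor and nickel acceptor beads were added for 1 h before AlphaScreen reading.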
JMJD2A Tudor inh – qHTS Assay for Inhibitors of JMJD2A-Tudor Domain | Lysine-specific demethylase 4A (Homo sapiens), O75164 | AlphaScreen JMJD2A-Tudor / H3K4me3 peptide binding | Potency, µM (doses to about 114 µM), usual class: inhibitors | 390,000 tested, 4.4% active; further: nearly all actives have a fitted effect of over 50% in size
Numbers stand for hits; i = inactive; ? = inconclusive; nt = not tested or not shown; ! = a repeat was not active; [ ] = dose if it differs, or a comment. An excerpt weighted towards active compounds, which were near 10% of everything screened. Unless noted, the call rests on the fitted dose curve; in most records, active means well fitted inhibition curve with a large enough effect; inconclusive means small, poorly fitted or top-dose-only effect; inactive means no such curve, though single readings can be large or run the other way.

SMILES	HP1b chromo inh	G9a inh	BAZ2B inh	Six1-Eya2 inh	CtBP-E1A blk	JMJD2A Tudor inh
Cc1c(Cl)cccc1NC(=O)Cn1nnc(-c2nc(-c3ccccc3)no2)c1N	i	i	i	nt	nt	i
N#Cc1nc(Cc2ccccc2)oc1N1CCC(Cc2ccccc2)CC1	?	?	?	?	?	i
O=c1[nH]c(=S)c2ncn(-c3ccccc3)c2[nH]1	i	25µM	?	i	i	14µM
Cc1cc(C)c2c(CC(=O)N(Cc3ccc(Cl)cc3)Cc3ccco3)coc2c1	i	i	i	nt	nt	i
CNC(=O)c1c(NC(=O)CCS(=O)(=O)c2ccc(Cl)cc2)sc2c1CCN(C(=O)OC)C2	i	50µM	i	i	i	i
S=c1nc(-c2ccccc2)[nH]n1-c1ccccc1	?	?	i	i	i	22.4µM
CCc1ccc(NC(=O)CCNC(=O)Cn2cnc3ccccc3c2=O)cc1	i	i	i	i	i	50.1µM!
CC1=CC(=Nc2c(C)n(C)n(-c3ccccc3)c2=O)C=CC1=O	nt	10µM	44.7µM	nt	nt	nt
CC(C)(C)NC(=S)NCc1ccco1	i	79.4µM	i	i	i	i
N#CC1=C(N)Oc2cc(O)c(Cl)cc2C1c1ccccc1F (centres undefined)	i	50µM	i	i	nt	i
Cc1ccc(OCCC(=O)OCC(=O)N2CCN(S(=O)(=O)c3ccc(Cl)cc3)CC2)cc1	i	i	i	i	i	i
COc1ccccc1CN(Cc1cc2c(C)ccc(C)c2[nH]c1=O)Cc1nnnn1Cc1ccco1	i	13µM	i	i	i	i
O=C(CCc1ccccc1)NCCc1csc(-c2cccc(F)c2)n1	i	i	i	nt	nt	i
Cc1nn2c(=O)cc(COC(=O)Cc3ccccc3)nc2s1	i	i	i	nt	nt	i
COc1ccc(CNC(=O)C[C@H]2C[C@H](C(=O)N3CCCCC3)[C@@]3(C)c4[nH]c5cc(-c6ccco6)ccc5c4CCN3C2=O)cc1OC	?	nt	nt	i	i	56.2µM
COc1ccc(N2CC(NC(=O)c3cc4ccccc4o3)CC2=O)cc1 (centres undefined)	i	i	i	nt	nt	i
CCN1CCN(c2ccc(S(=O)(=O)N3CCCCC3)cc2NC(=O)Cc2ccccc2)CC1	i	6.3µM	i	i	i	?
CC(C)c1ccc(NC(=O)C2CCCN2S(=O)(=O)c2ccc3nc(-c4ccccc4)[nH]c3c2)cc1 (centres undefined)	i	i	?	nt	nt	i
Cc1ccc(C(=O)c2cn(Cc3ccc(Cl)cc3)c3nc(C)ccc3c2=O)cc1	i	i[12.7 µM]	i	nt	nt	?
C=C1c2cccc(OC)c2O[C@H](C(=O)OCC)[C@@H]1CCC(C)C	nt	32µM	nt	nt	nt	nt
Cc1ccc2nc(-c3ccncc3)c(Nc3ccc(C(C)C)cc3)n2c1	i	i	i	nt	nt	i
Cc1cc(C)c2oc(C(=O)Nc3c(C(=O)c4ccccc4)oc4ccccc34)cc(=O)c2c1	i	i	i	nt	nt	i
CCN(Cc1ccccc1)C(=O)/C=C/c1ccccc1[N+](=O)[O-]	i	i	89.1µM	i	i	i
CCOC(=O)c1ccc(NC(=O)c2cn3c4c(ccc(Cl)c4c2=O)OC(C)C3)cc1 (centres undefined)	i	i	i	nt	nt	i
CCCCSc1nc2c(c(=O)[nH]c(=O)n2C)n1CCc1ccccc1	i	?	i	i	i	i
CCCOc1ccc(C(=O)NC(=S)Nc2nc(C)c(C(=O)N(C)C)s2)cc1	i	11µM	i	i	i	i
CNc1cc(NS(=O)(=O)c2ccc(N)cc2)nc(NC)n1	i	i[12.7 µM]	50µM	i	i	89µM
Cc1cc(C(F)(F)F)nn1Cc1n[nH]c(=S)n1Cc1ccccc1	i	1.8µM	i	i	i	?
COc1ccc(C(=O)OCc2cc(=O)n3nc(-c4cccs4)sc3n2)cc1	i	i	i	nt	nt	i
